This note sets out measurements from PubChem BioAssay (NCI).

Some test systems named below: SR leukemia; RPMI-8226 leukemia; OVCAR-8 ovarian; OVCAR-5 ovarian; OVCAR-4 ovarian; SK-OV-3 ovarian; OVCAR-3 ovarian; HS 578T breast; NCI/ADR-RES ovarian; T-47D breast; BT-549 breast; MDA-MB-435 melanoma; SW-620 colon; MCF7 breast; HCT-116 colon; HCC-2998 colon; KM12 colon; IGROV1 ovarian.
Experiment in all cases: NCI-60 one-dose screen, 48 h (100 = growth as untreated, 0 = no growth, -100 = all killed)
What all share (conditions): 10 µM unless noted

Compounds without any hit were thinned out: in the full panel of roughly 83,000, 20% have a hit.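 How to read the values: 0–100, growth inhibition (40 = 60% inhibited); 0, no net growth; -100 to 0, cell death (-40 = 40% of starting cells died; -100 = all dead).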 A number with no mark means an inactive call. Activity calls are given as the source filed them. The calls were made as follows: active = growth percent below 10; inactive = the rest.

For the compound `CN1C(=O)C(=Cc2cn(Cc3ccccc3)c3ccccc23)C(=O)N(C)C1=O`, the growth with SR leukemia is 68.6%; in the assay with RPMI-8226 leukemia it was 35.9%; in the assay with OVCAR-8 ovarian it was 90.5%; in the assay with OVCAR-5 ovarian, -6.96% (active); with OVCAR-4 ovarian, 49.8%; in the assay with SK-OV-3 ovarian, 51.8%. Also, the growth is 71.2% in the assay on OVCAR-3 ovarian; 86.8% in the assay with HS 578T breast; 89% with NCI/ADR-RES ovarian; 42.8% with T-47D breast; 88.9% in the assay on BT-549 breast; 102% with MDA-MB-435 melanoma. Further, the growth in the assay with SW-620 colon is 79.7%; in the assay with MCF7 breast, 64%; in the assay with HCT-116 colon, 71%; in the assay on HCC-2998 colon, 81.8%; in the assay on KM12 colon, 102%.
With `CC[C@@H]1[C@@H](C)O[C@@](O)([C@@H](C)[C@H](O)[C@H](C)[C@H]2OC(=O)/C=C/C=C/[C@H](C)[C@@H]([C@@H](C)[C@@H](O)[C@H](C)[C@@]3(O)C[C@@H](O[C@H]4C[C@@H](O)[C@H](O)C(C)O4)[C@H](CC)[C@@H](C)O3)OC(=O)/C=C/C=C/[C@@H]2C)C[C@H]1O[C@@H]1C[C@@H](O)[C@H](O)C(C)O1` (stereo partly specified), the growth with SR leukemia is -49.1% (active); with RPMI-8226 leukemia, -65.2% (active); with OVCAR-8 ovarian it was -75.9% (active); in the assay on OVCAR-5 ovarian it was -88.7% (active); in the assay on OVCAR-4 ovarian it was -95.6% (active); in the assay on SK-OV-3 ovarian, -96.5% (active). Moreover, the growth is -71.4% (active) with IGROV1 ovarian; -51.5% (active) with HS 578T breast; -64.3% (active) with NCI/ADR-RES ovarian; -63% (active) in the assay on T-47D breast; -90.5% (active) with BT-549 breast; -97% (active) with MDA-MB-435 melanoma. For the same compound, the growth was -85.3% (active) in the assay on SW-620 colon; -69.2% (active) with MCF7 breast; -81.2% (active) in the assay on HCT-116 colon; -74.7% (active) in the assay on HCC-2998 colon; -94.7% (active) with KM12 colon.
In the case of `COC(=O)[C@@H](C)C[C@H](Cc1ccccc1)NC(=O)c1nc([C@@H](C[C@H](C(C)C)N(C)C(=O)[C@@H](NC(=O)[C@H]2C[C@H](O)CCN2C)C(C)C)OC(C)=O)sc1C(C)C`, the growth was 3.04% (active) in the assay with SR leukemia; -4.65% (active) in the assay with RPMI-8226 leukemia; 10.6% in the assay on OVCAR-8 ovarian; 33.4% in the assay on OVCAR-5 ovarian; 35.6% in the assay with OVCAR-4 ovarian; 2.1% (active) in the assay on SK-OV-3 ovarian. The growth in the assay with IGROV1 ovarian is 10.2%; in the assay on OVCAR-3 ovarian, 2.66% (active); in the assay with HS 578T breast it was 6.61% (active); in the assay with NCI/ADR-RES ovarian, 38.9%; in the assay with T-47D breast, 78.5%; in the assay with BT-549 breast, -30.8% (active). Besides, the growth in the assay with MDA-MB-435 melanoma is -48.3% (active); in the assay on SW-620 colon it was 21.9%; in the assay on HCT-116 colon, 2.56% (active); with HCC-2998 colon, 14.1%; in the assay with KM12 colon, 0.729% (active).
In the case of `COc1ccc(N(CC(=O)NCCC[Te]c2ccccc2)C(=O)CCSC2=C(C)C(=O)c3ccccc3C2=O)cc1`, the growth is -40.9% (active) with RPMI-8226 leukemia; 8.05% (active) in the assay with OVCAR-8 ovarian; -57.4% (active) in the assay with OVCAR-5 ovarian; 20.2% with OVCAR-4 ovarian; -55.6% (active) in the assay on SK-OV-3 ovarian; -68.3% (active) in the assay on IGROV1 ovarian. Besides, the growth in the assay on OVCAR-3 ovarian is -40.4% (active); with HS 578T breast it was -10.3% (active); in the assay with NCI/ADR-RES ovarian, -36.3% (active); in the assay on T-47D breast, -57.7% (active); in the assay on BT-549 breast it was -18.2% (active); in the assay with MDA-MB-435 melanoma, 11.9%. The growth is 5.47% (active) in the assay on SW-620 colon; -22.3% (active) in the assay with MCF7 breast; -65.1% (active) in the assay with HCT-116 colon; -35.4% (active) in the assay on HCC-2998 colon; -17.3% (active) with KM12 colon.
As to `CC12CCC3C(CCC4=CC(=O)CCC43CF)C1CCC2=O` (stereo unspecified), the growth was 119% with SR leukemia; 94.3% in the assay on OVCAR-8 ovarian; 118% in the assay on OVCAR-5 ovarian; 98.8% in the assay on OVCAR-4 ovarian; 120% in the assay with SK-OV-3 ovarian; 62.4% in the assay on IGROV1 ovarian. The growth was 128% with HS 578T breast; 108% with NCI/ADR-RES ovarian; 39.4% with T-47D breast; 97.2% in the assay on BT-549 breast; 100% in the assay on MDA-MB-435 melanoma; 126% with SW-620 colon. Also, the growth in the assay on MCF7 breast was 130%; in the assay with HCT-116 colon, 110%; in the assay with HCC-2998 colon, 140%; in the assay with KM12 colon it was 117%.
Turning to `COC[C@@H]1C[C@@]2(C)[C@@H](CC[C@@H]3[C@@H]2CC[C@@]2(C)[C@H]3CC[C@]2(C)O)CC1=O`, the growth in the assay on SR leukemia is 83.7%; in the assay with RPMI-8226 leukemia, 84.5%; with OVCAR-8 ovarian, 95.8%; in the assay with OVCAR-5 ovarian it was 97.9%; in the assay on OVCAR-4 ovarian it was 101%; in the assay with SK-OV-3 ovarian, 98.7%. Besides, the growth in the assay with IGROV1 ovarian was 98.9%; in the assay on OVCAR-3 ovarian, 106%; in the assay on NCI/ADR-RES ovarian, 101%; with T-47D breast, 88.2%; with BT-549 breast, 89.1%; in the assay with MDA-MB-435 melanoma it was 108%. The growth in the assay on SW-620 colon was 110%; in the assay with MCF7 breast, 92.7%; with HCT-116 colon it was 96%; with HCC-2998 colon, 94.9%; in the assay with KM12 colon, 101%.
